Experimental data from PMC4552634, “A New Set of Chemical Starting Points with Plasmodium falciparum Transmission-Blocking Potential for Antimalarial Drug Discovery” (PLoS ONE, 2015).
Hit rate of the full screen: of about 13,000 compounds, about 3,200 (25%) showed an effect of 50% or more. Some of the results follow.

These molecules were tested on P. falciparum stage V gametocytes. Conditions: 48 h, 5 µM; inhibitor.
Parameters: BacTiter-Glo ATP luminescence viability of purified stage V gametocytes in 384-well plates, per cent inhibition versus DMSO

SMILES	% Inhibition [%]
O=C(O)c1ccc2nc(-c3ccc(-c4ccccc4)cc3)n(C3CCN(Cc4ccc(-c5ncc[nH]5)cc4)CC3)c2c1 [TCMDC-134669]	12.72
CN1CCC(N2CCN(c3ccc4c(=O)nc(CCc5cccc(F)c5F)n(CC(=O)N(C)Cc5ccc(-c6ccc(C(F)(F)F)cc6)cc5)c4n3)CC2)CC1 [TCMDC-136512]	105.9
O=C(Nc1cccc(-c2cccc(-c3nc4ccccc4[nH]3)c2)c1)c1cccnc1 [TCMDC-136928]	76.9
CCOc1cc2c(cc1OCC)C(c1ccc(O)c(Cl)c1)NCC2 (stereo not shown) [TCMDC-125439]	10.77
Cc1cc(NCCC(=O)NCCOc2ccccc2)nc(NCCOc2ccccc2)n1 [TCMDC-134877]	53.53
Clc1ccc(-c2ccc(C=NNc3nc(Nc4ccccc4)nc(Nc4ccccc4)n3)o2)cc1Cl [TCMDC-124152]	3.438
Cc1ccc(Nc2nc(C)cc(N3CCN(CCc4ccccc4)CC3)n2)cc1 [TCMDC-134023]	-10.5
N#Cc1cccc(-c2ccc(C(=O)Nc3ccc4c(c3)CCN(C3CCC3)CC4)cn2)c1 [TCMDC-135996]	-32.92
O=C(Nc1cccc(Cl)c1Cl)N[C@H]1CCN(CCCCCNC(=O)C2CC2c2ccc(Cl)c(Cl)c2)C1 (stereo partly drawn) [TCMDC-136267]	-46.93
CC(C)(c1ccccc1)c1ccc(O)c(CN2CCOCC2)c1 [TCMDC-124276]	-17.17
C[C@H](NC(=O)c1c(CN2CCN(C(=O)C(C)(C)C)CC2)c(-c2cccs2)nc2ccccc12)C1CCCCC1 [TCMDC-141723]	-7.5
CCCCC(=O)Nc1nonc1-c1ccc(OCC)c(OCC)c1 [TCMDC-125071]	74.8
Cl.O=C(Oc1ccc(C2CNCCc3c2cc(OC(=O)c2ccc(O)cc2)c(OC(=O)c2ccc(O)cc2)c3Cl)cc1)c1ccc(O)cc1 (stereo not shown) [TCMDC-141978]	49.99
Cc1cc(N[C@@H](Cc2ccccc2)C(=O)NCc2cccs2)nc(NCCc2ccccn2)n1 [TCMDC-134747]	121.6
COc1cc(-c2nnc(SCC(=O)Nc3cc(C)on3)n2C)cc(OC)c1O [TCMDC-123652]	-77.31
COc1ccccc1N1CCN(C(C(=O)NCc2cccc(F)c2)c2ccc(C)cc2)CC1 (stereo not shown) [TCMDC-135502]	14.65
Cc1[nH]c2ccccc2c1C1=CCN(CCCCCC23CCCc4cccc(c42)NC3=O)CC1 (stereo not shown) [TCMDC-140463]	-65.61
CC1(C)CC(=O)c2c(O)cc(OCc3ccncc3)cc2O1 [TCMDC-131348]	-21.15
CN(C)Cc1c(O)ccc2oc(Cc3ccccc3)cc12 [TCMDC-125816]	62.06
COc1ccccc1CCNc1nccc(N[C@@H](Cc2ccccc2)C(=O)NCc2cccs2)n1 [TCMDC-134745]	80.93
COc1ccc2nccc([C@@H](O)CN3CCC(NC(=O)c4ccc(Oc5ccccc5)cc4)CC3)c2c1 [TCMDC-141028]	-18.23
O=C(Nc1ccc(-c2csc(-c3nc4ccccc4[nH]3)c2)cc1)Nc1ccsc1 [TCMDC-133207]	-12.45
CC(C)Oc1cc2c(cc1NS(=O)(=O)c1ccc(-c3ccc(Cl)cc3)cc1F)CCN(C)CC2 [TCMDC-141589]	-14.09
CSc1ccccc1NC(=S)NC1CCN(CCCCCNC(=O)/C=C/c2ccc(Cl)c(Cl)c2)CC1 [TCMDC-139391]	14.69
O=C(Cc1ccc(Cl)cc1)NC1CCN(c2ccnc3cc(Cl)ccc23)C1 (stereo not drawn) [TCMDC-133399]	-11.42
